High-throughput results from PubChem.
Hits are enriched below; roughly 7.3% of the tested compounds scored in any of these assays.
AmpC detergent – qHTS Inhibitors of AmpC Beta-Lactamase (assay with detergent); Potency, µM (top dose mostly 114 µM), actives largely listed as inhibitors; AmpC hydrolysis of nitrocefin, absorbance 480 nm, 0.01% Triton; 370,000 compounds, 0.041% hits; P00811; note: nearly all actives have a fitted effect of over 25% in size
Target sequence (P00811 whole entry, looked up): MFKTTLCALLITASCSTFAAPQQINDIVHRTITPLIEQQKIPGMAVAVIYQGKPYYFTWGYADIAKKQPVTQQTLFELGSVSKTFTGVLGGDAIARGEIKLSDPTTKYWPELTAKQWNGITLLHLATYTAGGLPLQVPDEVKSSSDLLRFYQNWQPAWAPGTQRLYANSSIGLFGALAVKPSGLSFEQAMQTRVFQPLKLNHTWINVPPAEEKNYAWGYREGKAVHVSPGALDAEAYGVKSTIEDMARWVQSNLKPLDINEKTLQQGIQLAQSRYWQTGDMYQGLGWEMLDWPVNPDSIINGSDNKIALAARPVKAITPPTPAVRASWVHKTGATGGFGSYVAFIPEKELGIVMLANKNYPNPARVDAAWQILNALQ
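AmpC (5.3 nM in the dispensed reagent) in 20 mM phosphate pH 7.0 with 0.01% (detergent screen) or 0.0001% Triton X-100 was preincubated with compounds for 15 min at room temperature. Nitrocefin was then added from an 800 uM solution, and hydrolysis was followed at 480 nm.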
HCV inh – qHTS Assay for Inhibitors of Hepatitis C Virus (HCV); 340,000 compounds, 3.4% hits; Huh7.5.1 HCVcc-Cre infection, luciferase reporter, 44 h; Potency, µM (top dose mostly 41.8 µM), most hits filed as inhibitors
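Luciferase read-out (15 sec integration) after a 15 min room-temperature substrate step quantifies HCVcc-Cre infection. Cells, 1,000 per well, had compound added 4 h post-plating, then virus at ~0.5 moi, and were cultured 44 h.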
HCMV antiviral – qHTS Assay for inhibitors of the human cytomegalovirus (HCMV); HFF cells, HCMV-luciferase reporter, 72 h; active compounds read low; 410,000 compounds, 4.5% hits; activity change, negative = inhibition, % at 57.5 µM; in the data active = activity change below about -60%; inconclusive = no clear call, values can overlap the other calls; inactive = above about -39%
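Inhibition of viral replication was scored as loss of reporter luminescence in HFFs infected with HCMV-luciferase (MOI 1 PFU/cell) for 72 h; compounds tested at 2 doses, normalized to buffer and Salinomycin controls.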
FMDV inh – High Throughput Screening for Foot and Mouth Disease Virus Antivirals; FMDV antiviral cell-based qHTS; Potency, µM (titrated, usually from 57.9 µM), most hits filed as inhibitors; 410,000 compounds, 1.2% hits; AID 1159524, 2015; calls by dose curve; tested in HEK293T cells; note: read-out not given here; nearly all actives have a fitted effect of over 45% in size
AmpC no deterg – qHTS Inhibitors of AmpC Beta-Lactamase (assay without detergent); P00811; AmpC nitrocefin hydrolysis, absorbance 480 nm, 0.0001% Triton; Potency, µM (highest dose often 57.1 µM), actives largely listed as inhibitors; 330,000 compounds, 0.52% hits; note: nearly all actives have a fitted effect of over 20% in size
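20 mM phosphate pH 7.0 + 0.01% (detergent screen) or 0.0001% Triton X-100; 5.3 nM AmpC reagent; cpd preinc 15 min RT; nitrocefin (800 uM stock) to start; A480 q20 s × 4 min; Activity was normalised to no-enzyme and no-compound control wells.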
A number is an active result; ! = repeats disagree. Unless noted, calls come from the whole dose curve; as a rule, active = well fitted curve in the direction sought with a large enough effect; inconclusive = small, poorly fitted or top-dose-only effect, or another doubt; inactive = no such curve, though single readings can be large; an effect the other way counts as inactive or inconclusive.

What do the screens show for `COc1ccccc1Nc1ncnc2ccccc12`?
AmpC detergent: inconclusive; HCV inh: inactive; HCMV antiviral: inactive; FMDV inh: inactive; AmpC no deterg: inactive

How did COc1cc(OC)cc(C(=O)NCC(=O)NC(C)c2ccccc2)c1 (stereo not given) do in these assays?
AmpC detergent: inactive; HCV inh: inactive; HCMV antiviral: inactive; FMDV inh: inactive; AmpC no deterg: inactive

What do the screens show for `COc1ccc(NC(=O)/C=C/c2cccc(C(F)(F)F)c2)cn1`?
AmpC detergent: inactive; HCV inh: 11µM; HCMV antiviral: inactive; FMDV inh: inconclusive; AmpC no deterg: inactive

How did Cc1cc(C(C)(C)C)cc(C)c1CCNC(=O)c1c(C)noc1C do in these assays?
AmpC detergent: inactive; HCV inh: 11.2µM; HCMV antiviral: inconclusive; FMDV inh: inconclusive; AmpC no deterg: inactive

What do the screens show for `CC(C)CN(C(=O)C1CCCO1)C1CCS(=O)(=O)C1` (stereo not given)?
AmpC detergent: inconclusive; HCV inh: inactive; HCMV antiviral: inactive; FMDV inh: inactive; AmpC no deterg: inactive

What do the screens show for `O=[N+]([O-])c1ccc(Nc2ccccc2O)c([N+](=O)[O-])c1`?
HCMV antiviral: inconclusive; FMDV inh: inactive

How did CCc1nn2c(=O)cc(COC(=O)COc3ccc(OC)cc3)nc2s1 do in these assays?
AmpC detergent: inconclusive; HCMV antiviral: inactive; FMDV inh: inactive

What do the screens show for `O=C(c1n[nH]c2c1CCCC2)N1CCOc2ccc(C(O)C(c3ccccc3)c3ccccc3)cc2C1` (stereo not given)?
FMDV inh: inactive

Results for CCOCCCn1c(C)nc2c[n+](CC(=O)c3ccc4ccccc4c3)cc(Br)c21 ?
AmpC detergent: inactive; HCV inh: inactive; HCMV antiviral: inactive; FMDV inh: inactive; AmpC no deterg: inactive

Results for Cc1nc(-c2ccc(S(=O)(=O)N(C)Cc3ccccc3)cc2)co1 ?
AmpC detergent: inactive; HCMV antiviral: inactive; FMDV inh: inactive

How did COc1ccc(CCC(=O)OCc2csc(CC(=O)Nc3ccc(C)cc3)n2)cc1OC do in these assays?
HCV inh: inactive; HCMV antiviral: inactive; FMDV inh: inactive; AmpC no deterg: inactive

Results for CCC(=O)N1CCc2cc(Br)cc(S(=O)(=O)CCC(=O)NCCOC)c21 ?
AmpC detergent: inconclusive; HCV inh: inactive; HCMV antiviral: -84; FMDV inh: inactive; AmpC no deterg: inactive

What do the screens show for `COC(=O)c1cc(NC(=O)c2cc(-c3ccc(C(F)(F)F)cc3)oc2C(F)(F)F)ccc1N1CCOCC1`?
AmpC detergent: inactive; HCV inh: 3.55µM; HCMV antiviral: -94.0; FMDV inh: inconclusive; AmpC no deterg: inactive

How did CCCNC(=O)c1ccc(N2CCC3(CC2)CC(c2cccc(Br)c2)=NO3)c(NC(=O)c2ccc(Br)cc2)c1 do in these assays?
AmpC detergent: inactive; HCV inh: inactive; HCMV antiviral: inactive; FMDV inh: inactive; AmpC no deterg: inactive

How did COc1ccc(S(=O)(=O)N2CCOCC2)cc1N(C)S(=O)(=O)c1ccc(C)cc1 do in these assays?
AmpC detergent: inactive; HCV inh: inactive; HCMV antiviral: inconclusive; FMDV inh: inactive; AmpC no deterg: inactive

How did COC(=O)c1ccc(NC(=O)CSc2nnc(C)n2-c2ccccc2)cc1 do in these assays?
AmpC detergent: inconclusive; HCV inh: inactive; HCMV antiviral: inactive; FMDV inh: inactive

How did O=C(Nc1ccc(SC(F)F)cc1)c1ccc2nccnc2c1 do in these assays?
AmpC detergent: inactive; HCV inh: 3.5µM; HCMV antiviral: -78; AmpC no deterg: inactive

Results for CCOc1ccc(NS(=O)(=O)c2ccc3c(c2)N(C(C)=O)CCS3)cc1 ?
AmpC detergent: inactive; HCV inh: inconclusive; HCMV antiviral: -65; FMDV inh: inactive; AmpC no deterg: inactive

Results for COc1ccccc1-c1oc2ccccc2c1C#CC(C)(C)O ?
AmpC detergent: inactive; HCV inh: 10µM; HCMV antiviral: inactive; FMDV inh: inactive; AmpC no deterg: inactive

What do the screens show for `COc1ccc(S(=O)(=O)N2CCCCCC2)cc1C(=O)N(C)Cc1ccc(Cl)cc1Cl`?
AmpC detergent: inactive; HCV inh: 11µM; HCMV antiviral: inactive; FMDV inh: inactive; AmpC no deterg: inconclusive

Results for COC(=O)c1ccc(COc2ccccc2/C=N/NS(=O)(=O)c2ccc(C)cc2)cc1 ?
AmpC detergent: inactive; HCMV antiviral: -94.0; FMDV inh: inactive; AmpC no deterg: inactive

How did Cc1onc(-c2ccccc2)c1C(=O)OCC(=O)Nc1ccc(OC(F)(F)F)cc1 do in these assays?
AmpC detergent: inactive; HCV inh: 11.2µM; HCMV antiviral: inactive; FMDV inh: inconclusive; AmpC no deterg: inactive

What do the screens show for `C(=N\Nc1nc(N2CCOCC2)nc(N2CCOCC2)n1)/c1ccco1`?
AmpC detergent: inactive; AmpC no deterg: inactive

What do the screens show for `COCCN(C(=O)CCC(=O)Nc1nccs1)C(C(=O)NC(C)(C)C)c1ccc(C)cc1` (stereo not given)?
AmpC detergent: inactive; HCV inh: inactive; HCMV antiviral: -73.5; FMDV inh: inactive; AmpC no deterg: inactive

How did CCNc1nc(C)c2cc(Br)c(=O)n(CC)c2n1 do in these assays?
AmpC detergent: inactive; HCV inh: 8.9µM; HCMV antiviral: inactive; FMDV inh: inactive; AmpC no deterg: inactive

Results for CNc1snc(C)c1C(=O)OCC(=O)c1ccc(Cl)cc1 ?
AmpC detergent: inconclusive; HCV inh: inconclusive; HCMV antiviral: inactive; FMDV inh: inconclusive; AmpC no deterg: inactive

What do the screens show for `COc1ccc(NC(=O)C(=O)NCCc2ccccc2)cc1OC`?
AmpC detergent: inactive; HCMV antiviral: -64; FMDV inh: inactive

Results for C[C@H](CO)N1C[C@H](C)[C@@H](CN(C)C(=O)Nc2cccc(C(F)(F)F)c2)OCc2cn(nn2)CCCC1=O ?
HCMV antiviral: inactive

How did CCN(CC)S(=O)(=O)c1cccc(NC(=O)Nc2cccc(C(F)(F)F)c2)c1 do in these assays?
AmpC detergent: inconclusive; HCV inh: 2µM; FMDV inh: 18µM; AmpC no deterg: inactive

Results for O=C(Nc1ccc(C(=O)NCc2ccccc2)cc1)C1=CSCCO1 ?
AmpC detergent: inactive; HCV inh: inactive; HCMV antiviral: inactive; FMDV inh: inactive; AmpC no deterg: inactive

Results for Cc1cc(N2CCCC2)nc2ccc(NC(=S)NCCCN3CCC(C)CC3)cc12 ?
AmpC detergent: inactive; HCV inh: 10µM; HCMV antiviral: -88.4; FMDV inh: inactive; AmpC no deterg: inactive
